From the supplement of paper PMC6853941

What follows are molecules tested on MCF10A (assay: perturbation Mahalanobis distance of morphological profile vs DMSO controls (Mahalanobis distance (SD units)); higher = stronger morphological change, active = 7 or more). Settings: screen batch: Batch2_Mahalanobis_Distance; 72 h.
Procedure: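 MCF10A cells were seeded onto drugs dispensed acoustically into 384-well plates, using one dose per drug chosen from its human peak plasma concentration, and incubated for 72 h at 37 °C. Cells were stained for DNA, tubulin and mitochondria and imaged; 78 CellProfiler features were extracted, plate-normalised and compared with DMSO wells.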

Row | SMILES | perturbation Mahalanobis distance
1 | Cc1nnc(C(C)C)n1C1C[C@H]2CC[C@@H](C1)N2CC[C@H](NC(=O)C1CCC(F)(F)CC1)c1ccccc1 (stereo partly specified) [Maraviroc] (11.35 µM) | 2.67 (inactive)
2 | Cc1ccc(NC(=O)c2ccc(CN3CCN(C)CC3)cc2)cc1Nc1nccc(-c2cccnc2)n1 [Imatinib] (14 µM) | 6.84 (inactive)
3 | N[C@@H]1CONC1=O [D-Cycloserine] (98 µM) | 9.13 (active)
4 | Nc1ccn([C@@H]2O[C@H](CO)[C@@H](O)[C@@H]2O)c(=O)n1 [Cytarabine] (10.3 µM) | 17.9 (active)
5 | CN(C)C(=O)C(CCN1CCC(O)(c2ccc(Cl)cc2)CC1)(c1ccccc1)c1ccccc1 [Loperamide] (32 µM) | 2.31 (inactive)
6 | OCC(O)COc1ccc(Cl)cc1 (stereo unspecified) [Chlorphenesin] (83.9 µM) | 4 (inactive)
7 | CNC[C@H](O)c1ccc(O)c(O)c1 [Epinephrine] (27.3 µM) | 2.89 (inactive)
8 | CCCCC(F)(F)[C@@]1(O)CC[C@H]2[C@@H](CC(=O)[C@@H]2CCCCCCC(=O)O)O1 [Lubiprostone] (64 µM) | 2.48 (inactive)
9 | Cc1c(OCC(F)(F)F)ccnc1CS(=O)c1nc2ccccc2[nH]1 (stereo unspecified) [Lansoprazole] (23 µM) | 8.49 (active)
10 | Cc1ccc(Nc2nccc(N(C)c3ccc4c(C)n(C)nc4c3)n2)cc1S(N)(=O)=O [Pazopanib] (132.6 µM) | 2.85 (inactive)
11 | Cc1[nH]c(=O)c(C#N)cc1-c1ccncc1 [Milrinone] (5.9 µM) | 3.46 (inactive)
